The text below walks through data of ChEMBL document CHEMBL1157539, “Thousands of chemical starting points for antimalarial lead identification” (Nature, 2010).

The Inhibition is the drop in the measured response relative to a control, in per cent. Read a high Inhibition as a response far below the control.

What all share (assay type): functional
The test system of experiment [1] is Plasmodium falciparum. The experiment can be described thus: GSK_TCMDC: Inhibition of Plasmodium falciparum 3D7 in whole red blood cells, using parasite LDH activity as an index of growth. Test compounds present at 2uM.
Experiment [2] relates to Plasmodium falciparum. The experiment can be described thus: GSK_TCMDC: Inhibition of Plasmodium falciparum Dd2 in whole red blood cells, using parasite LDH activity as an index of growth. Test compounds present at 2uM.
Another experiment relates to HepG2. Briefly: GSK_TCMDC: Percent inhibition of human HepG2 cell line. Test compounds present at 10uM.

As to `COc1ccc2nc(-c3cc(-c4ccc(NC(=O)C(C)C)cc4)cnc3N)[nH]c2c1`, the results for the Inhibition in the experiment on Plasmodium falciparum [1], with Plasmodium falciparum [2] and in the experiment with HepG2 were 100%, 47% and 43%, respectively.

Turning to `Cc1cccc2nc(-c3ccc(-c4cccc(NC(=O)C(C)CN5CCN(C)CC5)c4)s3)[nH]c12` (configuration not stated), the Inhibition was 97% in the experiment on Plasmodium falciparum [1], 75% in the experiment on Plasmodium falciparum [2] and 11% in the experiment with HepG2.

Regarding `S=c1nc(-c2ccccc2)n2ccsc2n1`, the values for the Inhibition with Plasmodium falciparum [1], in the experiment on Plasmodium falciparum [2] and in the experiment on HepG2 were 95%, 0% and 3%, respectively.

As for `O=C(O)C(=O)O.Oc1ccccc1CN1CCN(C(c2ccccc2)c2ccccc2)CC1`, the Inhibition is on record as 98% in the experiment with Plasmodium falciparum [1], 90% in the experiment with Plasmodium falciparum [2] and 0% in the experiment with HepG2.

`Cc1ccc(Nc2nnc(SCC(=O)Nc3ccc(CN4CCCC4)cc3)s2)cc1`: the Inhibition was 91% in the experiment on Plasmodium falciparum [1], 0% with Plasmodium falciparum [2] and 4% with HepG2.

Turning to `COc1ccc(OC)c2c1CC1NCC2c2c(OC)ccc(OC)c21.Cl` (configuration not stated), the Inhibition in the experiment on Plasmodium falciparum [1] is 99%; in the experiment with Plasmodium falciparum [2], 3%; with HepG2, 2%.

Take `O=C(O)C(F)(F)F.O=[N+]([O-])c1cccc(CNCC2CCN(Cc3ccc(C(F)(F)F)cc3)CC2)c1`: the Inhibition with Plasmodium falciparum [1] stood at 100%; in the experiment with Plasmodium falciparum [2] it was 23%; in the experiment with HepG2, 7%.

For `Cc1cc(CNCCCCCCNCc2cccc([N+](=O)[O-])c2)ccc1O`, the values for the Inhibition in the experiment on Plasmodium falciparum [1], in the experiment on Plasmodium falciparum [2] and in the experiment on HepG2 were 90%, 0% and 13%, respectively.

Consider `O=C(NCc1cccc(C(F)(F)F)c1)c1ccc(-c2nc3cc(F)c(F)cc3[nH]2)cc1`, for which the Inhibition with Plasmodium falciparum [1] came out at 97%; in the experiment with Plasmodium falciparum [2], 7%; in the experiment with HepG2 it was 0%.

Consider `O=C(NC1CC1)c1ccc(N2CCCCN2CCc2ccccc2)c(C(F)(F)F)c1.O=C(O)C(F)(F)F`, for which the Inhibition is 98% in the experiment with Plasmodium falciparum [1], 84% with Plasmodium falciparum [2] and 0% with HepG2.

Turning to `CC[C@H](NC(=O)c1c(CN2CCC(N3CCCCC3)CC2)c(-c2ccccc2)nc2c(Cl)c(O)ccc12)c1ccccc1.Cl`, the values for the Inhibition in the experiment on Plasmodium falciparum [1], in the experiment on Plasmodium falciparum [2] and in the experiment with HepG2 were 100%, 66% and 0%, respectively.

For the compound `CN1CCCC1CCOc1ccc2c(c1)N(C(=O)Nc1cc(Br)cc(C(F)(F)F)c1)CC2.O=C(O)C(F)(F)F` (configuration not stated), the Inhibition in the experiment with Plasmodium falciparum [1] turned out to be 100%; in the experiment with Plasmodium falciparum [2] it was 97%; with HepG2, 13%.

As to `CC(C)CCN1CCCN(Cc2ccc(C(=O)NCc3ccc(Cl)cc3)cc2)CC1.O=C(O)C(F)(F)F`, the Inhibition was determined as 84% in the experiment with Plasmodium falciparum [1], 0% in the experiment with Plasmodium falciparum [2] and 16% with HepG2.

Turning to `CC1(C)[C@H]2CC[C@@H](CNc3nc(NCCc4c[nH]cn4)nc(Nc4ccc(Oc5ccccc5)cc4)n3)[C@@H]1C2`, the Inhibition in the experiment with Plasmodium falciparum [1] was 99%; with Plasmodium falciparum [2], 86%; in the experiment with HepG2, 2%.

On to `CCOC(=O)c1ccc(N2CCN(CCCNC(=O)/C(=C/C=C/c3cc4cc(Cl)c(Cl)cc4[nH]3)OC)CC2)cc1`, for which the figures for the Inhibition in the experiment with Plasmodium falciparum [1], in the experiment on Plasmodium falciparum [2] and in the experiment on HepG2 were 93%, 72% and 39%, respectively.

Regarding `Cc1ccc(-c2nc(N3CCN(C(=O)c4ccco4)CC3)c3ccccc3n2)cc1`, the Inhibition in the experiment on Plasmodium falciparum [1] is on record as 90%; with Plasmodium falciparum [2], 75%; in the experiment with HepG2, 0%.

`CN(C)CCCOc1ccccc1CN1CC[C@H](NC(=O)c2ccc(Cl)c(Cl)c2)C1.O=C(O)C(F)(F)F`: the values for the Inhibition in the experiment on Plasmodium falciparum [1], in the experiment on Plasmodium falciparum [2] and in the experiment on HepG2 were 94%, 54% and 42%, respectively.

Turning to `CN(C)c1nc2cc(-n3cnc4cc(-c5ccc(Cl)cc5)sc4c3=O)ccc2n1CCCN1CCCCC1.O=C(O)C(F)(F)F`, the Inhibition in the experiment on Plasmodium falciparum [1] was determined as 97%; with Plasmodium falciparum [2], 23%; with HepG2, 55%.

With `Cc1cccc2nc(-c3ccc(-c4ccc(CNCc5ccc(CN)cc5)cc4)cc3)[nH]c12.O=C(O)C(F)(F)F`, the Inhibition is listed as 100% in the experiment with Plasmodium falciparum [1], 46% with Plasmodium falciparum [2] and 14% in the experiment on HepG2.

`O=C(N[C@H]1CCN(Cc2ccc(OCCCN3CCCCC3)cc2)C1)c1ccc(Cl)c(Cl)c1`: the Inhibition with Plasmodium falciparum [1] was found to be 100%; with Plasmodium falciparum [2], 36%; with HepG2, 27%.

`COc1ccc(S(=O)(=O)NC2CCN(c3cc(C)nc(Nc4cccc(C#N)c4)n3)CC2)cc1.O=C(O)C(F)(F)F`: the values for the Inhibition in the experiment on Plasmodium falciparum [1], in the experiment on Plasmodium falciparum [2] and in the experiment with HepG2 were 88%, 55% and 9%, respectively.

Consider `O=C(Nc1ccc([N+](=O)[O-])cc1Br)c1cc2ccccc2nc1Cl`, for which the results for the Inhibition in the experiment with Plasmodium falciparum [1], in the experiment on Plasmodium falciparum [2] and in the experiment on HepG2 were 97%, 68% and 0%, respectively.

On to `CCCC(C)NC(=O)[C@H](CC1CCCCC1)NC(=O)c1ccc(O)c(-c2ccc(OC)cc2)c1` (some centres not stated), for which the figures for the Inhibition in the experiment on Plasmodium falciparum [1], in the experiment on Plasmodium falciparum [2] and in the experiment with HepG2 were 89%, 37% and 3%, respectively.

`CNC(=O)c1cnc(Nc2ccc(N3CCN(C)CC3)cc2)nc1Nc1ccccc1OC.O=C(O)C(F)(F)F`: the Inhibition with Plasmodium falciparum [1] was determined as 100%; in the experiment with Plasmodium falciparum [2], 84%; in the experiment on HepG2 it was 8%.

As for `COc1ccc2c(NN=Cc3ccccn3)ccnc2c1`, the Inhibition was found to be 100% in the experiment on Plasmodium falciparum [1], 96% with Plasmodium falciparum [2] and 14% with HepG2.

Turning to `Cc1cccc2nc(-c3cccc(-c4ccc(NC(=O)NC5CC5c5ccccc5)cc4)c3)[nH]c12` (configuration not stated), the Inhibition with Plasmodium falciparum [1] is given as 98%; in the experiment with Plasmodium falciparum [2], 49%; in the experiment on HepG2, 25%.

For `CC1(C)CC2CC(C)(CN2C(=O)c2cc(C(C)(C)C)nn2Cc2ccccc2)C1` (configuration not stated), the Inhibition worked out at 86% with Plasmodium falciparum [1], 77% in the experiment on Plasmodium falciparum [2] and 0% in the experiment on HepG2.

`Oc1ccc(Nc2nc(NCc3ccco3)c3ccccc3n2)cc1`: the Inhibition came out at 100% in the experiment with Plasmodium falciparum [1], 78% in the experiment on Plasmodium falciparum [2] and 7% in the experiment with HepG2.

On to `Cc1sc2nc(CN3CCCC3)nc(-n3c(NCCO)nc4ccccc43)c2c1C`, for which the Inhibition in the experiment on Plasmodium falciparum [1] stood at 96%; in the experiment on Plasmodium falciparum [2] it was 11%; in the experiment on HepG2, 19%.
